According to PubChem BioAssay AID1662 (Broad Institute, 2009):
The campaign covered roughly 300,000 compounds. About 4,000 (1.3%) were called active. The sample as a whole holds a higher share of actives than the screen did. Values without a mark were called inactive.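 The calls were made as follows: active = mean replicate score, as percent of positive control median, at least 50; inconclusive = mean below 50 but one replicate at or above 50; inactive = mean and every replicate below 50.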

Assay: kanamycin survival loss of SKKanGAS strain – BacTiter-Glo luminescence, streptokinase expression inhibitor project, primary screen (AID 1662);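 also: strain carries kanamycin resistance gene driven by streptokinase promoter and grows in 40 µg/ml kanamycin; loss of luminescence reflects streptokinase promoter inhibition or plain growth inhibition; 0% = median of DMSO wells and 100% = positive control at its reference dose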
Conditions: S. pyogenes SKKanGAS, kanamycin growth, 6 h, at 7.5 µM, stronger effect = higher value
`CCn1c(SCC(=O)NC2CC2)nnc1-c1ccccn1` gave an inhibition of 0.558%. `Cc1c(CN2CCC(n3nccc3NC(=O)CCc3ccccc3)CC2)cnn1C` gave an inhibition of 1.52%. With `COc1ccccc1/C=N/Nc1nc(C)c(C(C)=O)s1` the inhibition was -9.03%. In the case of `Oc1cccc2ccc(/C=C/c3ccc(Br)s3)nc12`, the inhibition is reported as 77.1% (active). Compound `CCCCCC(O)c1cccc(OCc2ccc3ccccc3n2)c1` (centres undefined) has an inhibition of 15.6%. With `CCCCCCn1cc(C(=O)O)c(=O)c2cc(F)c(N3CCCCC3)cc21` the inhibition was 10%. With `COc1ccc(N2CCN(C(C)=C3C(=O)c4ccccc4C3=O)CC2)cc1` the inhibition was 0.489%. In the case of `COc1cccc2sc(NNC(=O)c3nc4ccccc4s3)nc12`, the inhibition is reported as 92.6% (active). In the case of `O=C(Nc1ccccc1Cl)/C(Cl)=C(\Cl)S(=O)c1ccccc1` (centres undefined), the inhibition is reported as 75.1% (active). `O=c1[nH]cnc2c1c(-c1ccccc1)cn2-c1ccc(F)cc1` showed an inhibition of -1.74%. `CC(C)(C)c1ccc(C(=O)NCCn2c(N)c(C#N)c3nc4ccccc4nc32)cc1` showed an inhibition of 8.82%. With `O=[N+]([O-])c1cc(Br)c(O)c(/C=N/Nc2nc3ccccc3s2)c1` the inhibition was 92% (active). For `c1ccc2sc(NN=C3CCCC3)nc2c1`, the inhibition was 18.5%. `COc1ccc(-c2cn(-c3ccc(OC)cc3)c(=S)[nH]2)cc1` gave an inhibition of -13.9%. `COc1ccccc1N1CCN(c2ncnc3sc(C)c(-c4ccccc4)c23)CC1` gave an inhibition of 35.4%. `Cc1cc(C)c(S(=O)(=O)Nc2c(C)n(C)n(-c3ccccc3)c2=O)cc1[N+](=O)[O-]` showed an inhibition of 4.05%. In the case of `Cc1cc(C)c2c(=O)[nH]c(SCC(=O)Nc3ccc(Br)cc3)nc2n1`, the inhibition is reported as 30%. In the case of `O=C(Cc1ccc(S(=O)(=O)N2CCOCC2)s1)N1CCN(c2ccc(C(F)(F)F)cc2[N+](=O)[O-])CC1`, the inhibition is reported as 3.49%. `CCOC(=O)c1ccc(-c2ccc(C(=O)Nc3cccnc3)o2)cc1` gave an inhibition of 3.97%. In the case of `COc1ccc(CCNC(=O)CCCCCNC(=O)N2CCn3c2nc2ccccc23)cc1OC`, the inhibition is reported as 3.33%. Compound `COCCN(CCOC)C(=S)Nc1ccccc1Cl` has an inhibition of -4.57%. With `O=C1c2ccccc2C2=Nc3ccccc3SC(c3ccccc3F)C12` (centres undefined) the inhibition was 52.9% (active). `O=C(Nc1cc(C(F)(F)F)ccc1Cl)C(=O)N1CCCCC1` showed an inhibition of -4.87%. Work on `COC(=O)N/N=C/c1ccc(/C=N/NC(=O)OC)cc1` yielded an inhibition of -10.9%. For `C=C(C)COc1ccc(-c2n[nH]c(C)c2-c2ccccc2OC)c(O)c1`, the inhibition was 10.6%. `CC(=O)Nc1ccc(NS(=O)(=O)c2ccc3c(c2)NC(=O)CC(=O)N3)cc1` showed an inhibition of -2.61%. `COc1ccccc1NC(=O)CSc1nc2sc3c(c2c(=O)n1-c1ccccc1)CCN(C)C3` gave an inhibition of -17%. `O=C(OCc1ccc(Br)cc1)c1cccc(-c2nnc(-c3ccccc3)o2)c1` showed an inhibition of 7.23%. Compound `O=C(O)c1cccc(S(=O)(=O)Nc2ccc(O)cc2Sc2nc3ccccc3s2)c1` has an inhibition of 8.92%. In the case of `O=C(Nc1nnc(-c2ccccc2)o1)c1cc(-c2cccs2)nc2ccccc12`, the inhibition is reported as 92.3% (active). `OCc1ccc(-c2ccccc2)c(-c2ccccc2)c1` gave an inhibition of -11.9%. For `O=C(Cc1c(F)cccc1Cl)N1CCN(C(=O)c2ccco2)CC1`, the inhibition was -1.63%. Work on `CCOC(=O)C1(CCOc2ccccc2)CCN(Cc2cc(OC)cc(OC)c2)CC1` yielded an inhibition of -5.86%. Compound `Cc1nc(COc2cc3oc(=O)cc(C)c3cc2Cl)cs1` has an inhibition of -7.93%. `CCN1C(=O)[C@H]2[C@@H](c3ccc(-c4ccc(F)cc4)cc3)N[C@@](Cc3ccccc3)(C(=O)OC)[C@H]2C1=O` gave an inhibition of 9.27%. For `COc1ccccc1OCCNc1cc(N2CCOCC2)ccc1[N+](=O)[O-]`, the inhibition was -5.71%. Work on `Nc1ccc(S(=O)(=O)Nc2nccc(/C=C/c3ccc(Br)s3)n2)cc1` yielded an inhibition of 2.22%. In the case of `C=CC1=C(C(=O)O)N2C(=O)[C@@H](NC(=O)/C(=N/OCC(=O)O)c3csc(N)n3)[C@H]2SC1`, the inhibition is reported as 109% (active). Compound `CC(C)Oc1ccc(/C=N/NC(=O)c2nnn(-c3nonc3N)c2CN(C)C2CCCCC2)cc1` has an inhibition of 18.9%. `Cc1c(CC(=O)NCCCCCC(=O)O)c(=O)oc2cc3occ(-c4ccccc4)c3cc12` showed an inhibition of 18.7%. `COc1cc(-c2cc(C(=O)OCC(=O)Nc3ccc4c(c3)OCO4)c3ccccc3n2)cc(OC)c1OC` showed an inhibition of 13.9%. Work on `CC(C)(C)c1cc2cccnc2n1Cc1cccc(F)c1` yielded an inhibition of -3.63%. With `CN(C)CCCN(C(=O)c1ccc(S(=O)(=O)N2CCCCCC2)cc1)c1nc2cc3c(cc2s1)OCCO3` the inhibition was -2.65%. In the case of `Cc1ccc2c(C)c(C(=O)N3CCN(c4ccncc4)CC3)oc2c1C`, the inhibition is reported as 4.31%. For `CC(=O)Nc1ccc(/C=N/NC(=O)c2cccs2)cc1`, the inhibition was 5.44%. Compound `O=C(COC(=O)CNS(=O)(=O)c1ccc(F)c(F)c1F)NC1CCCC1` has an inhibition of 2.52%. For `Cc1cccc(OC(=O)c2sc3ncn(C)c(=O)c3c2C)c1`, the inhibition was 82.2% (active). `COc1ccc(C(=O)NCC(=O)N/N=C/c2ccc([N+](=O)[O-])s2)cc1OC` gave an inhibition of -2.08%. With `CCc1ccc(N(CC(=O)NCc2cccnc2)S(=O)(=O)c2ccccc2)cc1` the inhibition was -18.2%. `CCCN(CCC)c1c([N+](=O)[O-])c(=O)oc2ccccc12` gave an inhibition of -5.31%. Compound `O=C(c1ccc(F)cc1)C1CCN(Cc2cn[nH]c2-c2ccccc2)CC1` has an inhibition of -0.535%. With `CCOc1cc(/C=C(\C#N)c2nc(-c3cccs3)c(NC(C)=O)s2)ccc1O` the inhibition was 109% (active). With `O=C(NCC(c1ccco1)N1CCc2ccccc2C1)c1ccccc1Cl` (centres undefined) the inhibition was 17.4%. `O=C(NCCCN1CCOCC1)c1cc(-c2ccccc2F)no1` showed an inhibition of 26.3%. With `Cc1cc(C)cc(C(=O)NC(CC(N)=O)c2ccc(N3CCC(N4CCCCC4)CC3)c([N+](=O)[O-])c2)c1` (centres undefined) the inhibition was -2.72%. `COc1ccc(C(=O)NC2CC2)cc1OC1CCN(Cc2cnn(C)c2)CC1` gave an inhibition of 7.48%. Work on `COc1ccc2c(c1)CC[C@@H]1[C@@H]2CC[C@]2(C)C(=O)CC[C@@H]12` yielded an inhibition of -7.32%. With `CCOC(=O)c1cc2c(=O)n3ccccc3nc2n(CC(C)C)c1=NC(=O)c1c(-c2c(F)cccc2Cl)noc1C` the inhibition was 18.2%. Work on `Cc1nn2c(NCCN(C)C)c3c(nc2c1-c1ccccc1)CCC3` yielded an inhibition of 6.41%. For `O=C(c1ccco1)N1CCN(C(=O)c2cc(-c3ccccc3F)no2)CC1`, the inhibition was 63.3% (active). `CCn1c(N)c(Br)c(=O)[nH]c1=O` showed an inhibition of 0.526%. Work on `Clc1cccc(N=C2NN=C(c3ccc4c(c3)OCCO4)CS2)c1` yielded an inhibition of 21.6%. In the case of `O=c1c([N+](=O)[O-])cccn1Cc1ccc(F)cc1Cl`, the inhibition is reported as 55.4% (active). For `COc1ccc(CCNC(=O)C(=O)NCC2OCCN2S(=O)(=O)c2cccs2)cc1OC` (centres undefined), the inhibition was -1.24%. `Cc1ccc(S(=O)(=O)c2ccc(Cl)cc2)cc1S(=O)(=O)NC(C(=O)O)C(C)C` (centres undefined) gave an inhibition of 0.0508%. Work on `COc1ccc(-c2oc3ncnc(NCCCO)c3c2-c2ccc(OC)cc2)cc1` yielded an inhibition of 33.4%. With `O=C(O)C(c1ccccc1)N1C(=O)/C(=C\c2ccc(-c3cccc(Cl)c3)o2)SC1=S` (centres undefined) the inhibition was 94% (active). Compound `CN1C(=O)C2(OCCCO2)c2cc(Cl)ccc21` has an inhibition of -1.28%. `O=C(O)/C=C/c1cn(Cc2ccccc2)nc1-c1cccs1` gave an inhibition of 8.13%. Work on `CCOC(=O)CC(NC(=O)C1c2ccccc2Oc2ccccc21)c1ccc(C)cc1` (centres undefined) yielded an inhibition of 5.34%. Compound `Cc1ccc(OCc2n[nH]c(=S)n2-c2ccc(C)cc2)cc1` has an inhibition of -0.726%. Compound `O=C(Nc1c2c(nn1-c1ccccc1)CS(=O)(=O)C2)C1CCCC1` has an inhibition of -3.29%. Compound `CC1Cn2c(nnc2-c2cccs2)S1` (centres undefined) has an inhibition of -5.31%. `COc1cc(NS(=O)(=O)c2ccc(NC(=S)NC(=O)c3ccc(Br)cc3)cc2)ncn1` gave an inhibition of 16.4%. In the case of `c1ccc(NCc2cccc3ccccc23)nc1`, the inhibition is reported as 22.8%. Compound `O=C(CCc1ccccc1)NNC(=O)COc1ccc(Cl)cc1` has an inhibition of 5.54%. Work on `COC(=O)c1cc(-c2cccs2)nc2ccccc12` yielded an inhibition of -7.36%. With `COc1cc2c3c(c1)/C(=C1/SC(=S)NC1=O)C(=O)N3C(C)(C)C=C2C` the inhibition was 61.3% (active). For `CCOCC(=O)Nc1ncc(S(=O)(=O)c2ccc([N+](=O)[O-])cc2)s1`, the inhibition was -0.334%. For `COc1ccc(Cl)cc1C(=O)NNC(=S)NC(=O)/C=C/c1ccco1`, the inhibition was 80.2% (active). `O=c1[nH][nH]c(C(F)(F)F)c1C=NCc1ccccc1Cl` showed an inhibition of -1.93%. With `CC1(C)S[C@@H]2[C@H](NC(=O)COc3ccccc3)C(=O)N2C1C(=O)OCc1ccccc1` (some centres undefined) the inhibition was 97% (active). Work on `Cc1ccc(-c2csc(N3CCN(c4cc5c(cc4Cl)nc(-c4ccncc4)n5CCOCCO)CC3)n2)cc1` yielded an inhibition of 47.5%. With `NS(=O)(=O)c1ccc(CCNC(=O)CN2C(=O)c3ccccc3S2(=O)=O)cc1` the inhibition was -2.59%. Compound `O=C(OCC(=O)c1c[nH]c2ccccc12)c1cccc(O)c1` has an inhibition of -11.7%. With `CCC(=O)Nc1nc2ccccc2n1Cc1ccccc1C` the inhibition was 61.8% (active). `CC(=O)c1ccc(N2CCN(C(=O)CCNC(=O)Cn3ccc4ccccc4c3=O)CC2)cc1` gave an inhibition of 0.0785%. In the case of `CCOc1ccc(-c2n[nH]c(C)c2-c2ccccn2)c(O)c1`, the inhibition is reported as -4.57%. With `O=C(Nc1ccccc1)c1nnsc1S(=O)(=O)c1ccc(Cl)cc1` the inhibition was 85.8% (active). With `N/C(=N/O)c1cccn1Cc1ccccc1[N+](=O)[O-]` the inhibition was 0.341%. In the case of `N#Cc1ccc(Oc2cc(C(F)(F)F)nc(-c3ccccn3)n2)cc1`, the inhibition is reported as -2.81%. With `NC(=O)c1nsc(C(=O)N(CC(=O)NCc2ccc(F)cc2)Cc2ccco2)c1N` the inhibition was 0.443%. With `CCCc1cc(=O)n2[nH]c(C)c(-c3ccc(Cl)cc3)c2n1` the inhibition was 53.5% (active). With `O=C(Cc1ccc(S(=O)(=O)N2CCOCC2)s1)NCCOc1ccccc1F` the inhibition was 2.98%.
